Data on eight compounds can be found in PubChem BioAssay (EPA / NIEHS).

Several values for one entry are separate records, joined by “and”; a condition that tells them apart may be missing. Equal entries are not always repeated. Records with an inconclusive call do not appear. Activity calls are given as the source filed them. The calls were made as follows, unless noted: active = hit-call score of the fitted dose curve at least 0.9, where 1 is the maximum; inactive = score below 0.9.

Assay [1] is described as follows: ATG_NFI_CIS: Attagene CIS-FACTORIAL HepG2 Assay for human Nuclear Factor I (NFI) (AID 2282989). To be noted: HepG2 cis-regulatory reporter, NFI response element transcription; actives raise or lower the signal. The method in brief:
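Read-out: reporter mRNA via RT-PCR plus capillary electrophoresis with fluorescence detection. Transiently transfected HepG2 (endogenous TF activity on cis promoters), 24 h compound exposure; gain or loss of signal fitted against DMSO.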

Assay [2] in a line: ATG_NF_kB_CIS: Attagene CIS-FACTORIAL HepG2 Assay for human Nuclear Factor Kappa B (NF-kB) (AID 2282991). The note with it: HepG2 Attagene cis-factorial NF-kB reporter mRNA; actives raise or lower the signal. The method in brief: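 Endpoint from a 52-component multiplexed HepG2 reporter panel: cis-regulated transcription units transiently transfected, 24 h dosing, reporter mRNA quantified by RT-PCR and capillary electrophoresis, scored as increase or decrease against DMSO.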

A short description of assay [3]: ATG_NRF2_ARE_CIS: Attagene CIS-FACTORIAL HepG2 Assay for human Nuclear Factor Erythroid 2 Related Factor 2 (NFR2) response to Antioxidant Response Elements (ARE) (AID 2282992).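 As to AC50: reporter mRNA level measured by RT-PCR and capillary electrophoresis fluorescence.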 The note with it: HepG2 Attagene ARE/NRF2 reporter, transcription factor activity; actives raise or lower the signal. The method in brief:
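HepG2 cells transiently transfected with multiplexed cis-element reporter constructs, 24 h after chemical dosing; reporter mRNA quantified by RT-PCR, fluorescent primer extension, HpaI digestion and capillary electrophoresis. Bidirectional fit relative to DMSO.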

The nature of assay [4]: ATG_Oct_MLP_CIS: Attagene CIS-FACTORIAL HepG2 Assay for human Octamer-Binding Transcription Factor (Oct) (AID 2282993). The note with it: HepG2 Attagene cis-factorial Oct reporter, mRNA; actives raise or lower the signal. An outline of the steps: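 Read-out: reporter mRNA via RT-PCR plus capillary electrophoresis of 6-FAM-labelled fragments. Transiently transfected HepG2, 24 h exposure, endogenous TF activity on cis elements. Gain or loss of signal fitted relative to DMSO.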

Assay [5] in a line: BSK_3C_TissueFactor: BioMAP Diversity Plus: 3C Assay for Tissue Factor Biomarker Activity (AID 2282997). The note with it: BioMAP 3C HUVEC, tissue factor biomarker readout; actives raise or lower the signal. An outline of the steps:
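Human vascular primary cells (umbilical vein endothelium) received test chemical; Tissue Factor was determined by ELISA at 24 h, and both gain and loss of signal versus DMSO were fitted.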

A short description of assay [6]: BSK_3C_uPAR: BioMAP Diversity Plus: 3C Assay for Urokinase-type plasminogen activator receptor (uPAR) Biomarker Activity (AID 2282998). To be noted: BioMAP 3C HUVEC, uPAR biomarker ELISA; actives raise or lower the signal. An outline of the steps: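 HUVEC primary cells; 24 h post-dose; uPAR by ELISA; gain or loss of signal fitted bidirectionally vs DMSO baseline.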
For orientation: ELISA stands for enzyme-linked immunosorbent assay.

A short description of assay [7]: BSK_4H_Eotaxin3: BioMAP Diversity Plus: 4H Assay for Eotaxin 3 Biomarker Activity (AID 2283000).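 As to outcome: CCL26 protein level quantified by ELISA in parallel with SRB cytotoxicity check.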 The note with it: primary human endothelial cells (HUVEC); actives raise or lower the signal. An outline of the steps: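 Readout is Eotaxin-3 (CCL26) level by ELISA in primary human umbilical vein endothelial cells harvested 24 h after chemical exposure; activity fitted in both directions against DMSO control.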

For assay [8], the target named is human Peroxisome Proliferator-activated Receptor alpha (PPARa), PPARA (gene 5465) (UniProt Q07869). As to the kind of experiment: ATG_PPARa_TRANS: Attagene TRANS-FACTORIAL HepG2 Assay for human Peroxisome Proliferator-activated Receptor alpha (PPARa) (AID 2283001; active = hit-call score of the fitted dose curve at least 0.9, where 1 is the maximum). An outline of the steps: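 Measures transcriptional activity of an exogenous chimeric PPARa-Gal4 protein in transiently transfected HepG2 cells after 24 h dosing. Reporter mRNA quantified via RT-PCR and capillary electrophoresis; DMSO served as negative control.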
human Peroxisome Proliferator-activated Receptor alpha (PPARa), PPARA (gene 5465), sequence (Q07869 whole entry, looked up, the tested form may be a part): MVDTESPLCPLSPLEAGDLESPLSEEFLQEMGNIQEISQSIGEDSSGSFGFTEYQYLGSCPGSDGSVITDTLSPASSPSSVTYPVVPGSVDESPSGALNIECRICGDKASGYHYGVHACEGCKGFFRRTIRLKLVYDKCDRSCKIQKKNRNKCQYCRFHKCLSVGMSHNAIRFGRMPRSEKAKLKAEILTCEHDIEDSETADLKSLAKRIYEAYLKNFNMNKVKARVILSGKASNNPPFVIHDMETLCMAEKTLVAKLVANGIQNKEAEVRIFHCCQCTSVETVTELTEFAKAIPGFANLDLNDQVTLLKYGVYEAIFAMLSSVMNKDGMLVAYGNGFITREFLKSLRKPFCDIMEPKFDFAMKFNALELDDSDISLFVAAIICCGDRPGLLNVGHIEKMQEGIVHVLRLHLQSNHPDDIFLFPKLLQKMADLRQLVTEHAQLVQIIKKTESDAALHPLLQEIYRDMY

Assay [9] has as its target human Peroxisome Proliferator-activated Receptor delta (PPARd), PPARD (gene 5467) (UniProt Q03181). As to the kind of experiment: ATG_PPARd_TRANS: Attagene TRANS-FACTORIAL HepG2 Assay for human Peroxisome Proliferator-activated Receptor delta (PPARd) (AID 2283002; active = hit-call score of the fitted dose curve at least 0.9, where 1 is the maximum). An outline of the steps:
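HepG2 cells transiently transfected with GAL4-UAS multiplexed reporter units driven by exogenous chimeric NR-GAL4 proteins; 24 h compound exposure. Reporter mRNA measured by RT-PCR, 6-FAM primer extension, HpaI digestion and capillary electrophoresis; gain of signal fitted relative to DMSO.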

Read-out in assay [10]: Intercellular Adhesion Molecule 1 (ICAM1), ICAM1 (gene 3383)
As to the kind of experiment: BSK_3C_ICAM1: BioMAP Diversity Plus: 3C Assay for Intercellular Adhesion Molecule 1 (ICAM1) Biomarker Activity (AID 2283003). The note with it: primary human endothelial cells (HUVEC); actives raise or lower the signal. An outline of the steps: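 Human vascular endothelial primary cells, 3C conditions, 24 h treatment. ICAM-1 by ELISA.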

The target of assay [11] is Retinoic acid receptor alpha (Homo sapiens) (UniProt P10276). Kind of assay: ATG_RARa_TRANS: Attagene TRANS-FACTORIAL HepG2 Assay for human Retinoic Acid Receptor alpha (RARa) (AID 2283005; active = hit-call score of the fitted dose curve at least 0.9, where 1 is the maximum). An outline of the steps: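 HepG2 transiently transfected with multiplex GAL4-UAS reporter units including a human RARa–GAL4 chimera; 24 h compound exposure. Reporter mRNA quantified by RT-PCR, 6-FAM labeling and capillary electrophoresis; gain of signal versus DMSO.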
Retinoic acid receptor alpha (Homo sapiens), sequence (P10276 whole entry, looked up, the tested form may be a part): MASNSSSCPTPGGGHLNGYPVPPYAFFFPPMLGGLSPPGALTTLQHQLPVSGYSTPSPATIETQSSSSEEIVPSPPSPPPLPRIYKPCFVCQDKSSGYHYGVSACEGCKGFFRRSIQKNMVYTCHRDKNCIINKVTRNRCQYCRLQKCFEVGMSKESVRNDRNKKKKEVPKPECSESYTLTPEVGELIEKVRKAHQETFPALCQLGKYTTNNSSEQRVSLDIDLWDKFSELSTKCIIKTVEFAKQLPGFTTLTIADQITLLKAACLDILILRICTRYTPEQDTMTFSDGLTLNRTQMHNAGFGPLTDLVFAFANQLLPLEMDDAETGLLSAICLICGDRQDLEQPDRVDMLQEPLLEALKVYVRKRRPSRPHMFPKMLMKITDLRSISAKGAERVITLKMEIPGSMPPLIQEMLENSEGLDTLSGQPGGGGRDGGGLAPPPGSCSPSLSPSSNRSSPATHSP

Assay [12] can be described thus: BSK_3C_Proliferation: Cell Proliferation Assessment in the BioMAP Diversity Plus: 3C Assay (AID 2283006).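 As to AC50: potency may reflect either rise or fall in cell number versus DMSO.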 To be noted: primary human endothelial cells (HUVEC). The method in brief: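 Proliferation of human vascular endothelial primary cells after 48 h dosing, quantified as SRB-stained protein at 560 nm relative to DMSO.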
Assay [13] deals with Peroxisome proliferator-activated receptor gamma (Homo sapiens) (UniProt P37231). Kind of assay: ATG_PPARg_TRANS: Attagene TRANS-FACTORIAL HepG2 Assay for human Peroxisome Proliferator-activated Receptor-gamma (PPARg) (AID 2283007; active = hit-call score of the fitted dose curve at least 0.9, where 1 is the maximum). The method in brief:
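Endpoint reflects upward reporter mRNA change versus DMSO controls. Setup: transiently transfected HepG2, GAL4-UAS reporters driven by chimeric NR-Gal4, 24 h incubation, RT-PCR with capillary electrophoresis read-out.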

For assay [14], the target named is Nuclear receptor subfamily 1 group I member 2 (Homo sapiens) (UniProt O75469). As to the kind of experiment: ATG_PXR_TRANS: Attagene TRANS-FACTORIAL HepG2 Assay for human Pregnane X Receptor (PXR) (AID 2283008; active = hit-call score of the fitted dose curve at least 0.9, where 1 is the maximum). The method in brief: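 HepG2 cells transiently transfected with GAL4-UAS reporter units and PXR-Gal4 chimera, exposed 24 h. Reporter mRNA quantified by RT-PCR, fluorescent labelling, HpaI digestion and capillary electrophoresis; gain of signal vs DMSO.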
Nuclear receptor subfamily 1 group I member 2 (Homo sapiens), sequence (O75469 whole entry, looked up, the tested form may be a part): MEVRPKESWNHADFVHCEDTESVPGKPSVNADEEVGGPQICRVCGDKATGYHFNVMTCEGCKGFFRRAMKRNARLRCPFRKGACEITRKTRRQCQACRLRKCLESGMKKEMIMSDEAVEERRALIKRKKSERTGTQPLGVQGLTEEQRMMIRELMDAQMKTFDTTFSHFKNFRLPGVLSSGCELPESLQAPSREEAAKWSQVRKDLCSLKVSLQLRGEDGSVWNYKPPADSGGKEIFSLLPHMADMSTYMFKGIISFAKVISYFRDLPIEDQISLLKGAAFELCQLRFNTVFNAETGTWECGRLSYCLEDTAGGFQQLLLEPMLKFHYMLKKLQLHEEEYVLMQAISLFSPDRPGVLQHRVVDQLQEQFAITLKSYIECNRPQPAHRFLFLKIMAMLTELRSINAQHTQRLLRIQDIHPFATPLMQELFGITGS

Assay [15] concerns the target human RAR-related Orphan Receptor beta (RORb), RORB (gene 6096) (UniProt Q92753). Kind of assay: ATG_RORb_TRANS: Attagene TRANS-FACTORIAL HepG2 Assay for human RAR-related Orphan Receptor beta (RORb) (AID 2283010; active = hit-call score of the fitted dose curve at least 0.9, where 1 is the maximum). An outline of the steps: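 In this TRANS-format test, human HepG2 cells express chimeric NR-Gal4 fusion proteins driving GAL4-UAS reporters. After 24 h dosing, reporter transcripts are measured by fluorescent RT-PCR/capillary electrophoresis, with DMSO as negative control.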

The target of assay [16] is Cellular tumor antigen p53 (Homo sapiens) (UniProt P04637). Kind of assay: ATG_p53_CIS: Attagene CIS-FACTORIAL HepG2 Assay for human p53 Transcription Factor (AID 2282994). To be noted: HepG2 p53 cis-element reporter, Attagene mRNA; actives raise or lower the signal. An outline of the steps:
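HepG2 cells transiently transfected with cis-regulated multiple reporter transcription units, dosed 24 h. Reporter mRNA measured by RT-PCR, 6-FAM primer extension, HpaI digestion and capillary electrophoresis; bidirectional fit relative to DMSO.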

For assay [17], the target named is human Retinoic Acid Receptor beta (RARb), RARB (gene 5915) (UniProt P10826). Kind of assay: ATG_RARb_TRANS: Attagene TRANS-FACTORIAL HepG2 Assay for human Retinoic Acid Receptor beta (AID 2283004; active = hit-call score of the fitted dose curve at least 0.9, where 1 is the maximum). The method in brief: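 Readout is reporter mRNA induction: RNA reverse-transcribed, PCR-amplified, FAM-labelled, HpaI-cut and resolved by capillary electrophoresis. Transiently transfected HepG2 cells carrying exogenous NR–Gal4 chimeras were dosed for 24 h; activity fitted upward relative to DMSO.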
human Retinoic Acid Receptor beta (RARb), RARB (gene 5915), sequence (P10826 whole entry, looked up, the tested form may be a part): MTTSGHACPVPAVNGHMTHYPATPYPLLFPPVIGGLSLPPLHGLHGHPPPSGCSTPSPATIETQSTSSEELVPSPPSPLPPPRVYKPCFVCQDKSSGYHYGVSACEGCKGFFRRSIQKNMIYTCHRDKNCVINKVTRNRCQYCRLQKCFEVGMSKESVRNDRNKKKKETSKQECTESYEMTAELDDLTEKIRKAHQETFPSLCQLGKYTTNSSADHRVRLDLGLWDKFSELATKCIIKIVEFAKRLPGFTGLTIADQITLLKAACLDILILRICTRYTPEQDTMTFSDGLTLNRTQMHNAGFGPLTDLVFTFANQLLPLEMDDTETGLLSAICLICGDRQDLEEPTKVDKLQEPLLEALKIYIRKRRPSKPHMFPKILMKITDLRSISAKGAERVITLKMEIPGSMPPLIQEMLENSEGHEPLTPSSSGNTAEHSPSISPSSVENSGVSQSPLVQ

Assay [18] has as its target human Retinoic Acid Receptor gamma (RARg), RARG (gene 5916) (UniProt P13631). Kind of assay: ATG_RARg_TRANS: Attagene TRANS-FACTORIAL HepG2 Assay for human Retinoic Acid Receptor gamma (RARg) (AID 2283009; active = hit-call score of the fitted dose curve at least 0.9, where 1 is the maximum). The method in brief: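 HepG2, RARg-GAL4 TRANS system, 24 h exposure; reporter mRNA by RT-PCR + CE fluorescence; increase over DMSO.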
For assay [19], the target named is Myc proto-oncogene protein (Homo sapiens) (UniProt P01106). Kind of assay: ATG_Myc_CIS: Attagene CIS-FACTORIAL HepG2 Assay for human Myelocytomatosis (Myc) Proto-Oncogene Transcription Factor (AID 2282990). The note with it: HepG2, Attagene cis-reporter transcription factor activity; actives raise or lower the signal. An outline of the steps:
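Transiently transfected HepG2 cells bearing cis-promoter reporter units for endogenous transcription factors; 24 h exposure. Reporter mRNA measured by RT-PCR, 6-FAM primer extension, HpaI cut and capillary electrophoresis; bidirectional fit relative to DMSO.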

human Retinoic Acid Receptor gamma (RARg), RARG (gene 5916), sequence (P13631 whole entry, looked up, the tested form may be a part): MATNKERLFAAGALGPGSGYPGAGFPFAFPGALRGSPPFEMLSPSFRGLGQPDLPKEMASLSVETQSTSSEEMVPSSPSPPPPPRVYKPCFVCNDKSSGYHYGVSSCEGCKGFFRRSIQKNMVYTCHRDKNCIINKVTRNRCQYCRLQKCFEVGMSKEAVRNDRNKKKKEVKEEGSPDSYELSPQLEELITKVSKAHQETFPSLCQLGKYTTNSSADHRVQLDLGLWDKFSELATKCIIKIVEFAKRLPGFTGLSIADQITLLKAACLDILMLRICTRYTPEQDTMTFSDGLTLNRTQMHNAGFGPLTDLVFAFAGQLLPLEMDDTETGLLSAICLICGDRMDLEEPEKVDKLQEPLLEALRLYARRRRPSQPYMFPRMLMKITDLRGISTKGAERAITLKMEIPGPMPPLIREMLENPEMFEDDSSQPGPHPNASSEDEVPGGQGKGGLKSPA
human RAR-related Orphan Receptor beta (RORb), RORB (gene 6096), sequence (Q92753 whole entry, looked up, the tested form may be a part): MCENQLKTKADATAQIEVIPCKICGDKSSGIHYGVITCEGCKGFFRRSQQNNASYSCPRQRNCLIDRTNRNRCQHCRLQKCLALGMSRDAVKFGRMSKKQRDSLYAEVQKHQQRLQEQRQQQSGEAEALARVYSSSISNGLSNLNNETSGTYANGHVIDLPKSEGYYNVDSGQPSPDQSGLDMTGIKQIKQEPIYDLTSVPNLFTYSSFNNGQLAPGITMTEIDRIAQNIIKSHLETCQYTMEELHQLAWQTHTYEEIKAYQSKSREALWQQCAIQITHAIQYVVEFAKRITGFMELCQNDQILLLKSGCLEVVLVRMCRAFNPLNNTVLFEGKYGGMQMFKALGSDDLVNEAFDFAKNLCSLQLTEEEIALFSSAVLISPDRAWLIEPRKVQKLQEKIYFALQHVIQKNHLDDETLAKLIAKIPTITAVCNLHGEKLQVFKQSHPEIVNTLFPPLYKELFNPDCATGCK
Cellular tumor antigen p53 (Homo sapiens), sequence (P04637 whole entry, looked up): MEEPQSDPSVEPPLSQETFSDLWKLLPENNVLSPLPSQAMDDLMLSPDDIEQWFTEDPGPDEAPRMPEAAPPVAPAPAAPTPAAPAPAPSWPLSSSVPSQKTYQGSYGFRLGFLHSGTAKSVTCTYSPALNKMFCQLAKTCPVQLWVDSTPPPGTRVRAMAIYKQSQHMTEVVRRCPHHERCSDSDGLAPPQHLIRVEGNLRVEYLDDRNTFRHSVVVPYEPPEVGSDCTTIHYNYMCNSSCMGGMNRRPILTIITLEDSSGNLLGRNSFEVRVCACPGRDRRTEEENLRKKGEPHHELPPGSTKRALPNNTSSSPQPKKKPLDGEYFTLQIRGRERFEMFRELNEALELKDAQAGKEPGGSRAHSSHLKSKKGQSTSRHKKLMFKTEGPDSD
Myc proto-oncogene protein (Homo sapiens), sequence (P01106 whole entry, looked up): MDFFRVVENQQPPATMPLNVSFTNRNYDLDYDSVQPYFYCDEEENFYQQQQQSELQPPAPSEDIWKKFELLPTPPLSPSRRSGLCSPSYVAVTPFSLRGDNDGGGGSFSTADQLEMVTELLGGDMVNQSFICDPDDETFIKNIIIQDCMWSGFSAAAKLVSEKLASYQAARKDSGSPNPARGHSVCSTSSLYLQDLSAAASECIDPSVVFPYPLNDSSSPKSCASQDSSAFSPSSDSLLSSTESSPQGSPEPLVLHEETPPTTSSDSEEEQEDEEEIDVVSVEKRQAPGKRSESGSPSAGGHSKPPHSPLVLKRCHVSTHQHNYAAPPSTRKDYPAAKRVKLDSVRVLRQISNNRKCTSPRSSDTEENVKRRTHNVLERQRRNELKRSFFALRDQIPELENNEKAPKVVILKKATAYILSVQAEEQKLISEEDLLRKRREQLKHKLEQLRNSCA
Peroxisome proliferator-activated receptor gamma (Homo sapiens), sequence (P37231 whole entry, looked up, the tested form may be a part): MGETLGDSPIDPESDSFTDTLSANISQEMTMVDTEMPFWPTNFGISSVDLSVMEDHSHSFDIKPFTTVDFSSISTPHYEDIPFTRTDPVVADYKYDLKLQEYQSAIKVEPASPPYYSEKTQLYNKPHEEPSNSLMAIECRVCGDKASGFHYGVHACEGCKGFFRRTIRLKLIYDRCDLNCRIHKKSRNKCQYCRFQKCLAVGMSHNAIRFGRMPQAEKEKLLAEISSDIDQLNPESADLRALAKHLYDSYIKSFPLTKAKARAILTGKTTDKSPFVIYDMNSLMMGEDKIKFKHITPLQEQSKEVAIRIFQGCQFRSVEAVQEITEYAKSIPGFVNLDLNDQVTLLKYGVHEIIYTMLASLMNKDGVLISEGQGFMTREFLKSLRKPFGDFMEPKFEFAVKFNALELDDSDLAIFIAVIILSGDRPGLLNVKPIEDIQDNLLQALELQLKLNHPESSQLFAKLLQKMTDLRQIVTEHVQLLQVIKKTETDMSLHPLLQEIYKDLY
human Peroxisome Proliferator-activated Receptor delta (PPARd), PPARD (gene 5467), sequence (Q03181 whole entry, looked up, the tested form may be a part): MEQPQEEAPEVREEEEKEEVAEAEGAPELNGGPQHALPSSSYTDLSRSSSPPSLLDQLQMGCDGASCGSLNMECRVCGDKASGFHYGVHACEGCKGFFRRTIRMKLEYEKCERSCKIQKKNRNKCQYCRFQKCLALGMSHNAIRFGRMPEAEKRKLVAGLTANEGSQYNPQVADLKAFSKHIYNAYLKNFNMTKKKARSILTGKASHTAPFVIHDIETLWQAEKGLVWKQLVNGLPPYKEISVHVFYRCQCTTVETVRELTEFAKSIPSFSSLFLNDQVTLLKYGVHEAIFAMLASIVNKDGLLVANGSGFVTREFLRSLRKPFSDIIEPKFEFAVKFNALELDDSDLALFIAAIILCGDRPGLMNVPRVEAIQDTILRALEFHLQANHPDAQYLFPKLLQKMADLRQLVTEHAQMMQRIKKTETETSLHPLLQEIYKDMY

What is called AC50 is the midpoint of the concentration-response curve, whichever way the signal moves. Take `CC1=NN(c2ccccc2)C(=O)C1`: the compound was called inactive in [1], in assay [2], in assay [3], in assay [4], in assay [6] and in [7]. Also, the compound was called inactive in assay [8], in assay [9], in assay [10], in [11], in [12] and in [14]. Moreover, in assay [15], the compound was called inactive. For the same compound, the AC50 is 4.46 µM (active) in assay [5]; 57.1 µM (active) and 17.3 µM (active) in assay [13].

As for `O=P(O)(O)CCC(F)(F)C(F)(F)C(F)(F)C(F)(F)C(F)(F)C(F)(F)C(F)(F)C(F)(F)F`, the compound was called inactive in assay [1], in assay [2], in [3], in assay [4], in assay [16] and in [5]. Moreover, the outcome in assay [6], in assay [8], in assay [9], in assay [10], in [17] and in [11] was inactive. In addition, the compound was classed as inactive in assay [13] and in assay [15]. Further, the AC50 in [7] is 41.5 µM (active) and 28.8 µM (active); in assay [12] it was 30 µM (active) and 30.1 µM (active).

As to `CCOC(C)=O`, the compound was classed as inactive in [1], in assay [3], in assay [4], in assay [16], in [9] and in assay [17]. The call in [13], in assay [14], in [18] and in assay [15] was inactive.

With `CC(C)(C)c1ccc(CCC=O)cc1`, the compound was called inactive in assay [19], in [2], in [4] and in [13]. Further, the AC50 is 130 µM (active) in assay [3] and 29.3 µM (active) in [14].

`CCOC(=O)c1nc(C(Cl)(Cl)Cl)n(-c2ccc(Cl)cc2Cl)n1`: the result in assay [1] and in assay [4] was inactive. Moreover, the AC50 in [3] is 26.8 µM (active); in [13], 40.4 µM (active); in assay [14] it was 7.68 µM (active).

With `Cc1[nH]nc2c1N=C(c1ccccc1Cl)c1cc([N+](=O)[O-])ccc1N2`, the AC50 is 0.554 µM (active) in [1]; 0.353 µM (active) in assay [19]; 3.97 µM (active) in assay [5]; 4.73 µM (active) in assay [6]; 1.4 µM (active) in [7]; 547 nM (active) in assay [12]. The outcome in assay [4], in assay [8], in [9], in [10], in assay [14] and in assay [15] was inactive.

In the case of `CC1=CC(=O)c2ccccc2C1=O`, the outcome in [1], in [2], in assay [4], in assay [16], in [8] and in [11] was inactive. The outcome in assay [13], in assay [18] and in assay [15] was inactive. The results for the AC50 in assay [3] and in [14] were 5.04 µM (active) and 7.29 µM (active), respectively.

Turning to `OCCN1CN(CCO)CN(CCO)C1`, the call in assay [19], in assay [2], in assay [8], in assay [9], in assay [17] and in [11] was inactive. Further, the call in assay [13], in assay [18] and in [15] was inactive. For the same compound, the AC50 in assay [3] was 56.5 µM (active); in [4], 160 µM (active); in [5], 20 µM (active); in [6] it was 32.6 µM (active); in assay [7] it was 30.2 µM (active); in [10], 29.4 µM (active). Besides, in [12], the AC50 is 24200 nM (active).
